Test results as given in PubChem BioAssay (NCI).
About 79,000 compounds went through this panel and 15% of them were active in at least one assay; those are over-represented in the sample as a whole. Rule as the data show it: active = growth inhibition above about 70%; inactive = the rest.

Experiments:
[1] = NCI Yeast Anticancer Drug Screen. Data for the rad50 strain (AID 155);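 also: 0% = growth of vehicle-only cultures of the same strain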; conditions: S. cerevisiae rad50 strain growth inhibition; at 50.0 µM; active compounds read high
Method in brief: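 Relative growth inhibition (compound vs vehicle) was measured in yeast with a defined repair-gene alteration.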

[2] = NCI Yeast Anticancer Drug Screen. Data for the mec2-1 strain (AID 157); conditions: S. cerevisiae mec2-1 strain, at 50.0 µM, active compounds read high
Method in brief: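 Readout is yeast growth inhibition, normalised to vehicle-treated controls, in the mec2-1 strain exposed to compound.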

[3] = NCI Yeast Anticancer Drug Screen. Data for the sgs1 mgt1 strain (AID 161);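 also: 0% = growth of cultures given vehicle only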; conditions: S. cerevisiae sgs1 mgt1 strain, at 50.0 µM, active compounds read high
Method in brief: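 Growth of a repair-deficient yeast mutant was monitored after compound treatment and expressed as inhibition relative to vehicle-treated cultures.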

[4] = NCI Yeast Anticancer Drug Screen. Data for the cln2 rad14 strain (AID 165);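 also: 0% = growth equal to vehicle treated cultures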; conditions: S. cerevisiae cln2 rad14 strain, at 50.0 µM, active compounds read high
Method in brief: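 Relative to vehicle controls, growth inhibition of compound-treated cln2 rad14 yeast was recorded.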

[5] = NCI Yeast Anticancer Drug Screen. Data for the bub3 strain (AID 167); conditions: S. cerevisiae bub3 mutant strain, at 50.0 µM, active compounds read high
Method in brief: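 Screening used yeast with an engineered genetic alteration affecting cell cycle control. Compound-exposed cultures were compared with vehicle cultures, and reduced growth was taken as inhibition.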

[6] = NCI Yeast Anticancer Drug Screen. Data for the mlh1 rad18 strain (AID 175); conditions: S. cerevisiae mlh1 rad18 strain growth inhibition; at 50.0 µM; active compounds read high
Method in brief: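 Test agents were incubated with a yeast strain of defined genotype (DNA damage repair defect). Inhibition of growth was derived by comparison with vehicle-exposed cultures.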

Measured: growth inhibition

Cc1cn(C2CC(N(C)C)C(CO)O2)c(=O)[nH]c1=O (stereo unspecified)
inactive: [1] -28.2% | [2] -25.8% | [3] -18.4% | [4] 12.3% | [5] -28.3% | [6] -34.8%

O=C(NCCNC(=O)c1cccc([N+](=O)[O-])c1O)c1cccc([N+](=O)[O-])c1O
inactive: [1] 19.6% | [2] 6.8% | [3] -2.85% | [4] -9% | [5] -3.2% | [6] 11.8%

COC(=O)CCC(N)C(=O)NC(Cc1ccccc1)C(=O)NC(C)C(=O)NC1C(O)OC(CO)C(O)C1O (stereo unspecified)
inactive: [1] 3.95% | [2] 15.8% | [3] 4.75% | [4] -0.65% | [5] -7.6% | [6] -5.6%

CC/C(=N/NS(=O)(=O)c1ccc(C)cc1)c1ccc(O)cc1
inactive: [1] 22.7% | [2] 18.1% | [3] 7.9% | [4] 36.8% | [5] 25.5% | [6] 46.6%

O=C(O)CCC(=O)Nc1cc(C(F)(F)F)ccc1Cl
inactive: [1] 24.1% | [2] 13.7% | [3] 7.8% | [4] 25.1% | [5] 14.8% | [6] 7.5%

NS(=O)(=O)c1ccc(NCc2cnc3ccccc3c2)cc1
inactive: [1] -4.65% | [2] -22.3% | [3] 12% | [4] -5.25% | [5] 4.1% | [6] 27.4%

CC1(C)CCC2(CC1)CC[N+](C)(CCC[N+](C)(C)C)CC2
inactive: [1] -26.6% | [2] -8.4% | [3] -10.8% | [4] -11.8% | [5] 8.7% | [6] -11.2%

N#CCc1c(Cl)ccc(Cl)c1Cl
inactive: [1] 37% | [2] 45.6% | [3] 44.6% | [4] 3.9% | [5] 58.8% | [6] 39.5%

CCOC(=O)C(=N\Nc1ccccc1)/C(C)=N\NC(N)=S
inactive: [1] 13.2% | [2] -7.45% | [3] -11.7% | [4] 8.95% | [5] 4.5% | [6] 1.9%

Cc1ccc2c(c1)Nc1ccccc1P2(=O)O
inactive: [1] 7.8% | [2] -3.15% | [3] -40% | [4] 37.6% | [5] 14.3% | [6] -15.4%

CC(=O)OC1(C(=O)O)CCCCC1
inactive: [1] 5.8% | [2] 14% | [3] -0.05% | [4] -19.9% | [5] 5.25% | [6] 9.65%

Cc1cc(OCC(=O)O)c(Cl)cc1Cl
inactive: [1] -13.4% | [2] -9.7% | [3] -50.5% | [4] -22.9% | [5] -17.9% | [6] -11.7%

C=C(Cl)COc1ccc(C(=O)c2ccccc2)cc1
inactive: [1] -4.5% | [2] -9% | [3] -6.5% | [4] -64% | [5] -7.25% | [6] -14.9%

C[n+]1ccc(/C=C/c2ccnc3c(O)cccc23)cc1
inactive: [1] 17.5% | [2] 11.7% | [3] -13.4% | [4] -7.3% | [5] -7.4% | [6] 18%

NCCNCc1ccccc1
inactive: [1] 5.5% | [2] -1.5% | [3] 2.85% | [4] 5.65% | [5] -1.8% | [6] 0.15%

O=S(=O)(O)c1cc(O)c2c(N=Nc3c(S(=O)(=O)O)cc4cc(S(=O)(=O)O)cc(N=Nc5c(S(=O)(=O)O)cc6cc(S(=O)(=O)O)cc(O)c6c5O)c4c3O)cc(S(=O)(=O)O)cc2c1
inactive: [1] -4.7% | [2] 26.6% | [3] 5.45% | [4] -14.8% | [5] -7.6% | [6] 8.5%

Cn1c(=O)c2c(nc(NCCOC(=S)S)n2C)n(C)c1=O
inactive: [1] -44.8% | [2] 1.8% | [3] -10.3% | [4] 32.5% | [5] 5.3% | [6] 15.9%

COC(=O)c1cc(=O)[nH]c2c1c(=O)[nH]c(=O)n2C
inactive: [1] 5.7% | [2] 9% | [3] -4.7% | [4] -39.2% | [5] 7.1% | [6] 21.4%

CCOP(=O)(OCC)C([O][Sb]([O]CC(C)Cl)[O]CC(C)Cl)c1ccc(OC)cc1 (stereo unspecified)
inactive: [1] -41.9% | [2] -4.85% | [3] -10.9% | [4] -2.45% | [5] 2.05% | [6] -18.6%

CCCCCCCC/C=C\CCCCCCCCCCCC(=O)O
inactive: [1] -5.7% | [2] 5.75% | [3] 0.4% | [4] -46% | [5] -17% | [6] -6.25%

CC(C)(C)n1c(=O)n(-c2ccccc2)n(C(C)(C)C)c1=O
inactive: [1] 45.5% | [2] -11.8% | [3] -28.2% | [4] 3% | [5] -27.7% | [6] -11%
